INS promoter inh: TRM-6 insulin promoter activity inhibition; TRM-6 cells (human fetal islet line), insulin promoter-eGFP reporter, imaging; reporter expression induced with tamoxifen; inhibition, % at 2 µM; 130,000 tested, 0.9% active;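 active means inhibition above the mean plus 3 SD, with well images judged a real hit on visual review, cut at about 60% in these data, passing the limit was not always enough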
Measles CPE: protection of cells from measles virus; protection (pct of control), % at 4 µM; Measles virus-infected cells, CPE protection, absorbance; AID 841; 140,000 tested, 1.5% active; in the data active means protection mostly above about 24%, no sharp cut-off; inactive means mostly below about 26%
SDO1 yeast rescue: restores growth of sdo1-depleted yeast; S. cerevisiae sdo1-depleted JHY4D growth rescue, OD600 30 h; stronger effect = higher value; pdr5 snq2 efflux-pump mutant strain; z-score at 10 µM; 140,000 tested, 0.21% active;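 active means z-score above 3 at both the 24 hr and the 30 hr optical density reads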
ROMK primary: modulates human ROMK potassium channel activity; Tet-inducible ROMK, thallium flux fluorescence; actives lie on both sides; 130,000 tested, 2% active; B-score at 10 µM; P48048;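 active means signal ratio slope over the read window, or its plate-corrected B-score, at least 3 SD from the plate mean, either direction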;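 further: B-score of the F/F0 ratio slope over 7 to 12 s after thallium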
Target sequence (P48048 whole entry, looked up): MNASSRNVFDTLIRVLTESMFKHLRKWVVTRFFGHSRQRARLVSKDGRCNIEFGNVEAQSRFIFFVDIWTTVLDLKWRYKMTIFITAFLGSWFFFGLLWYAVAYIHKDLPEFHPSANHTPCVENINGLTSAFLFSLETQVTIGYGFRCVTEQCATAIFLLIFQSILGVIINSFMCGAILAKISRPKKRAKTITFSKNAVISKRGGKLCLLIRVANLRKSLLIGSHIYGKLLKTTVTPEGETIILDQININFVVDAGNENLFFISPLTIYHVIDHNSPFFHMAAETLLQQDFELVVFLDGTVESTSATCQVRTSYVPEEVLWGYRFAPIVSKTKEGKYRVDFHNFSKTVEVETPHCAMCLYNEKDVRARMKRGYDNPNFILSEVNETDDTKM
A number is an active result; - = inactive; . = no result shown. Rows were chosen to be rich in hits. Some 3% of all compounds tested hit in one or more screens of this group.

SMILES | INS promoter inh | Measles CPE | SDO1 yeast rescue | ROMK primary
CCOc1ccccc1N/C=C(\C#N)c1nc2ccccc2n1C | 72 | - | - | -
COc1ccc(NC(=O)CN2CCN(CC(=O)Nc3ccccc3Cl)CC2)cc1Cl | - | - | - | -
CCOc1ccc(Oc2ccccc2NC(=O)CCNC(C)=O)cc1 | . | . | . | -
CC(C)(C)c1ccc(C2CC2C(=O)N/N=C\c2cc3ccccc3nc2Cl)cc1 (configuration not stated) | - | 51.4 | - | .
COc1cc(CNCC(O)c2ccccc2)ccc1OCc1ccc(Cl)nc1 (configuration not stated) | - | - | - | -
CC1(C)NC(=O)N(CCCOc2ccc(Br)cc2Cl)C1=O | - | 56.8 | - | .
COC(=O)c1nn(-c2ccc(OC)cc2)c(=O)cc1O | - | . | . | -
Fc1cccc(F)c1-n1c(CN2CCCCC2)csc1=S | . | . | . | -
Cn1c(=O)c2c(-c3ccncc3)c3c(nc2n(C)c1=O)-c1ccccc1C3=O | - | . | . | .
CCN1C(=O)C(O)(CC(=O)c2ccccn2)c2ccccc21 (configuration not stated) | 75.0 | - | - | -
CC(=O)c1ccc(NC(=S)Nc2cccc(S(=O)(=O)Nc3c(C)n(C)n(-c4ccccc4)c3=O)c2)cc1 | . | . | . | -
COc1cc(/C=C/C(=O)N2CCCc3ccccc32)cc(OC)c1OC | - | - | - | .
O=C(Nc1ccccc1)/C(=C/c1cccnc1)NC(=O)c1ccco1 | - | - | - | .
Cc1cccc(C(=O)NC(=S)NNC(=O)COc2ccc(Cl)cc2)c1 | . | . | . | 3.31
O=C(Oc1ccc2ccccc2c1Br)N1CCCCCC1 | - | 47.3 | - | .
O=C(COc1ncnc2ccccc12)c1ccc(Cl)cc1 | . | . | . | -
Cc1ccc(C(=O)Nc2nc3ccccc3n3nnnc23)cc1 | - | 20.6 | - | .
CNCC/C=C1/c2ccccc2CSc2ccccc21 | - | - | - | -4.86
Cc1nc2ccccn2c1C(=O)N=Nc1c(O)n(CCC(C)C)c2ccccc12 | . | - | - | .
CC(=O)N1c2ccccc2N(Cc2ccc(C)cc2C)C(=O)C1(C)C | . | - | - | .
c1ccc(COCCN2CCN(CCOCc3ccccc3)CC2)cc1 | - | - | - | -
COc1ccc(NC(=O)c2cccc(S(=O)(=O)N3CCc4ccccc43)c2)cn1 | - | . | . | -
COc1ccc(-n2nc(N)c(C(N)=O)n2)cc1 | - | . | . | -
CNC(=O)Nc1cccc(C(F)(F)F)c1 | 81 | - | - | -
C=CCn1cnc2c(c1=O)c1nc3ccccc3nc1n2-c1ccc(Cl)cc1 | . | . | . | -
SMILES | INS promoter inh | Measles CPE | SDO1 yeast rescue | ROMK primary
CC(/C=C/c1ccccc1)=N/NC(=O)Cn1nnc(N)n1 | . | . | . | -
Cc1nnc(C)n1N1C(=O)c2cccc3cccc(c23)C1=O | . | 49 | - | .
CCc1ccc(C2CC(=O)N3CN(c4ccccc4)CSC3=C2C#N)cc1 (configuration not stated) | . | - | - | .
Cc1cc2nc(CCN3CCOCC3)n(S(=O)(=O)c3ccc(C(C)(C)C)cc3)c2cc1C | 85.7 | - | - | -
CNC(=S)Nc1sc2c(c1C(=O)OC)CCC2 | . | . | . | 6.3
COc1ccc(OC)c(S(=O)(=O)N2CCN(c3ccccn3)CC2)c1 | 74 | - | - | .
C[N+]12CCCCC1C(COC(=O)c1ccc3c(c1)OCO3)CCC2 (configuration not stated) | 75.0 | - | - | -
CCn1ncc(Br)c1C(=O)Nc1ccn(C23CC4CC(CC(C4)C2)C3)n1 | - | 41 | - | .
CC1(C)NC(=O)N(CC(O)COc2ccccc2C(=O)N2CCCCC2)C1=O (configuration not stated) | . | 44 | - | -
CC1CC(C)CN(c2ncc3c(n2)CC(c2ccccc2)CC3=O)C1 (configuration not stated) | - | 41.9 | - | -
Cc1cc(C#N)c2ccccc2n1 | . | - | - | .
CCCCOC(=O)Nc1cccc(Cl)c1C | - | - | - | -
COc1ccc(-n2c(=O)c3c4c(sc3n3c(C)nnc23)CC(C)CC4)cc1 (configuration not stated) | - | . | . | -
COc1ccc(/C=N/NC(=O)c2ccncc2)cc1Cn1nc([N+](=O)[O-])c(Br)c1C | - | . | . | -
COCCNC(=O)c1cccc(Nc2nc(-c3ccccc3)c3cc(Cl)ccc3n2)c1 | . | - | - | .
CCCC(=O)n1nc(-c2ccc(Cl)cc2)nc1SC | 75.0 | - | - | .
O=C(CN(C(=O)C1CSC(=O)C1)c1ccccc1F)NCc1ccc2c(c1)OCO2 (configuration not stated) | . | 63 | - | .
CC(C)Cn1c(-c2ccc(Cl)cc2)cnc1SCC(=O)N1CCOCC1 | . | 95 | - | -
CCOC(=O)C1CCN(C(c2cccnc2)c2c(NC(=O)c3ccco3)sc(C)c2C)CC1 (configuration not stated) | - | 67.2 | - | -
O=C(Nc1nnc(-c2ccccc2)o1)c1cc(Cl)sc1Cl | - | - | - | 2.35
CCCc1cc(C(=O)NCCc2ccccc2)no1 | . | - | - | .
N#CC1=C(N)N(c2ccccc2)C(c2ccco2)C1(C#N)C#N (configuration not stated) | - | - | - | .
Cc1ccc(S(=O)(=O)c2c(C)nn(C(C)(C)C)c2OC(=O)C2CCCC2)cc1 | 81.8 | - | - | .
COc1cc2c(cc1OC)CN(CC(=O)Nc1ccc(S(=O)(=O)N(C)C)cc1)CC2 | . | . | . | -
CC1CN(C(=S)SCCN2C(=O)CCC2=O)CC(C)O1 (configuration not stated) | . | . | . | -
SMILES | INS promoter inh | Measles CPE | SDO1 yeast rescue | ROMK primary
CC12CCC(C(=O)N(CSC(=S)N/N=C\c3ccccc3)C1=O)C2(C)C (configuration not stated) | 76 | - | - | .
Cc1ccccc1N1C(=O)C(Oc2ccc(Cl)cc2)C1CNC(C)(C)C (configuration not stated) | - | - | - | -
CC(C)NC(=O)c1onc(CSc2ccc(F)cc2)c1C(=O)O | 89 | - | - | .
CCCC(=O)Nc1nc(-c2ccc3c(c2)CCN3S(C)(=O)=O)cs1 | - | - | - | .
O=C(NCc1ccc(Cl)cc1)C(=O)NCC1OCCN1C(=O)c1ccc(Cl)cc1 (configuration not stated) | 69 | . | . | -
Cc1[nH]n(-c2ccccc2)c(=O)c1C(c1ccc(O)c([N+](=O)[O-])c1)c1c(C)[nH]n(-c2ccccc2)c1=O | 77 | . | . | .
O=C(CCc1nc2ccccc2c(=O)[nH]1)Nc1ccc(Cl)c(Cl)c1 | - | 31 | - | -
O=C(COc1ccc(F)cc1)NCC1CCCO1 (configuration not stated) | - | 42.7 | - | -
Cc1ccc(S(=O)(=O)N(C)CC(=O)Nc2cccc(C)n2)cc1 | 78.7 | - | - | .
CC1CCCCN1C(=S)NCc1ccco1 (configuration not stated) | . | . | . | -
COc1cc(/C=N/n2c(C)n[nH]c2=S)ccc1OCc1ccc(F)cc1 | - | 122 | - | -
CCc1nnc(NC(=O)CSc2nnc(COc3cccc(C)c3)o2)s1 | 75 | - | - | .
O=C1NCCCC1C(=O)N/N=C/c1ccccc1 (configuration not stated) | - | - | - | .
O=S(=O)(Nc1ccc(Cl)cc1)c1ccc2c(c1)CCO2 | . | . | . | -
CC(NC(=O)c1cn(C(C)c2ccccc2F)nn1)c1ccncc1 (configuration not stated) | - | . | . | -
C=CCN1C=C/C(=C\C=C(C#N)C#N)c2ccccc21 | - | - | - | .
Cc1ccccc1C(=O)NCCN1CCOCC1 | . | . | . | -
COc1ccc(/C=C2\SC(=S)N(CC3CCCO3)C2=O)cc1 (configuration not stated) | . | . | . | -
O=C(CN1CCN(c2ccccc2)CC1)Nc1ccccc1C(F)(F)F | 87.9 | 31.7 | - | .
